Compound activity as filed in PubChem.
Hits are enriched below; roughly 3.1% of the tested compounds scored in any of these assays.
HSP90 refold inh – inhibitors of HSP90 luciferase refolding in rabbit reticulocyte lysate. AID 1789. 290,000 compounds, 0.91% hits. luciferase refolding luminescence, 3 h. inhibition, % at 5.6 µM;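 active = inhibition above the screen-wide mean plus 3 SD, computed separately per campaign, cut at about 16% in these data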;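 note: 0% = DMSO wells and 100% = 60 µM geldanamycin wells; inhibitors lower the luminescence because luciferase stays unfolded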
HSF1 activator – increases HSF-1 driven luciferase reporter signal; NIH3T3-HGL HSF-1 luciferase reporter, MG132, 8 h; 100% = twice DMSO control signal; activation, % at 9 µM; 300,000 compounds, 1.7% hits;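 active = mean replicate activation of at least 50% with a set share of replicates each reaching 50%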;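 note: 0% = median of the neutral control wells and 100% = twice that signal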
HSF1 inh – HSF1 inhibition. activity change, negative = inhibition, % at 7.5 µM (by protocol). 300,000 compounds, 0.77% hits. AID 2098. NIH3T3-HGL HSE-luciferase, MG132-induced, luminescence 8 h; hits give low values;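 active = more than half of replicate wells show activity change below -50%, luminescence cut by over half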;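 note: luciferase reports HSF-1 transcriptional activity via heat shock element; 0% = median of DMSO wells and -100% = zero luminescence signal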
ARNT TACC3 PPI – disrupts binding between human ARNT and TACC3; inhibition, % at 9.99 µM; 390,000 compounds, 0.66% hits; AID 623870; Q9Y6A5; AlphaScreen His-ARNT PAS-B/GST-TACC3 binding, luminescence; TACC3 fragment carries E629A point mutation;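 active = mean inhibition of replicates at least 50% and at least half of replicates each reaching 50%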;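 note: 0% = complete ARNT plus TACC3 wells and 100% = ARNT alone without TACC3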
HIF act – HIF pathway transcriptional activation. U2OS HRE-luciferase reporter, luminescence; normalized: DMSO 0%, desferrioxamine 100%. activation, % at 7.5 µM (by protocol). 300,000 compounds, 0.32% hits;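 active = mean activation of at least 10% of the iron chelator positive control signal, with at least half of replicates also reaching 10%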
Numbers without * were called inactive; u = inconclusive; x = not tested or not shown.

SMILES	HSP90 refold inh	HSF1 activator	HSF1 inh	ARNT TACC3 PPI	HIF act
Cc1cc(C(=O)N/N=C/c2ccc([N+](=O)[O-])cc2)c2ccccc2n1	5	21	7	2	3
Cn1cc(CC(=O)N2CCN(c3ccccc3F)CC2)c2ccccc21	1	19	9	2	0
O=C(CCl)c1ccc2c(c1)CCN2C(=O)C1CC1	4	5	1	x	35*
COc1ccc(C(=O)Oc2cccc3cccnc23)cc1[N+](=O)[O-]	4	16	4	56*	0
Cc1cc([N+](=O)[O-])ccc1NC(=O)c1csc(C)c1C	-6	53*	24	-10	4
COC(=O)c1ccc(NC(=O)CSc2nn3c(=O)c(C)nnc3s2)cc1	0	-7	-8	60*	0
O=C(N/N=C/c1cc([N+](=O)[O-])ccc1O)C12CC3CC(CC(C3)C1)C2	-3	-11	-12	-3	4
C[C@@H]1CN([C@H](C)CO)C(=O)c2cc(C#C[C@@H](C)O)cnc2O[C@H]1CN(C)C(=O)CN1CCOCC1	x	x	x	-1	x
COc1ccc(OC)c(-n2nnnc2SCC(=O)NCc2ccc3c(c2)OCO3)c1	-2	-77	-72*	5	0
O=C(NC(=S)NNC(=O)c1cnccn1)c1ccc(Cl)cc1	-6	9	-4	54*	1
COc1ccc(Nc2nc(NCCO)nc(N3CCCC3)n2)cc1	x	1	1	1	0
C[C@@H]1CN([C@@H](C)CO)C(=O)c2cc(-c3cccc(C#N)c3)cnc2O[C@@H]1CN(C)Cc1ccncc1	x	x	x	2	x
O=C(N/N=C/c1cc(Br)ccc1O)c1ccccc1Cl	-6	27	5	x	26*
CO[C@@H]1CN(C)C(=O)c2ccc(NC(=O)Nc3ccc4c(c3)OCO4)cc2OC[C@H](C)NC[C@H]1C	x	x	x	19	x
CCOC(=O)CSc1cc(-c2ccccc2)nc2ncnn12	-3	75*	47	-5	1
O=C(O)CNC(=O)CC1S/C(=N/N=C2\CSC(=O)N2)NC1=O (stereo not given)	1	4	-2	x	0
Cc1noc(C)c1CSc1ncnc2sc3c(c12)CCC3	1	-78	-73*	x	0
CCOC(=O)c1ccc(NC(=S)N(Cc2cccnc2)Cc2ccco2)cc1	-2	-17	-14	0	0
O=c1[nH]c(/C=C/c2ccccn2)nc2ccccc12	0	41	31	8	0
O=C(Nc1nc(-c2ccccn2)cs1)c1cc2ccccc2o1	7	-2	-7	66*	1
COc1ccc(S(=O)(=O)N2CC[C@H]3[C@@H](CO)N(C)c4ccc(C5=CCCCC5)cc4[C@H]32)cc1	x	x	x	8	x
Nc1cc2c3c(cccc3c1)C(=O)N(CCN1CCCC1)C2=O	3	32	18	0	u
CC[C@H](C)NC(=O)c1ccc(Cn2c(=S)[nH]c3c([nH]c4ccc(OC)cc43)c2=O)cc1	-2	-58	-58*	3	0
CO[C@H]1CN(C)C(=O)c2ccc(NC(=O)C3CCCC3)cc2OC[C@@H](C)N(CC2CC2)C[C@@H]1C	x	x	x	-5	x
COc1cccc(C(=O)Nc2ccc(C3CC3(Cl)Cl)cc2)c1 (stereo not given)	-2	103*	61	-2	2
SMILES	HSP90 refold inh	HSF1 activator	HSF1 inh	ARNT TACC3 PPI	HIF act
O=C(NCCc1cccs1)c1ccc(Cl)c(Cl)c1	2	39	27	-1	5
COc1cc(SC)ccc1C(=O)Nc1ccc(C)cc1	2	55*	18	x	0
C[C@H]1CN([C@@H](C)CO)C(=O)Cc2cc(NC(=O)C3CC3)ccc2O[C@H]1CN(C)Cc1ccc(Cl)c(Cl)c1	x	x	x	46*	x
COc1ccc(NC(=O)N(C)C[C@@H]2OCCCC[C@@H](C)Oc3ccc(NC(=O)C4CCCCC4)cc3C(=O)N([C@@H](C)CO)C[C@H]2C)cc1	x	x	x	0	x
COc1cc(NC(=O)c2cccs2)c(C(=O)OCC(=O)c2cc(C)n(-c3ccccc3)c2C)cc1OC	0	-6	-4	12	-3
Cn1c(=O)c2cn(-c3ccc4c(c3)OCCO4)cc2n(C)c1=O	-1	-73	-67*	-2	1
COC(=O)C[C@H]1CC[C@@H]2[C@H](COC[C@@H](O)CN2C(=O)Nc2cccc(F)c2)O1	x	x	x	-2	x
Cc1cc(C(=O)NNC(=S)NC(=O)/C=C/c2ccccc2Cl)n[nH]1	0	2	8	62*	0
